Test in all cases: DAPPL (digital affinity profiling via proximity ligation, sequencing); 10 mM Tris-HCl pH 7.5, 50 mM NaCl, 1 mM DTT, 4% glycerol, room temperature, 30 min; GST-TFs on glutathione beads, 16-mer random dsDNA library, 0.1% formaldehyde crosslink after washing; high values mean tight binding
What all share (settings): protein: recombinant; tags: N-terminal GST; dsDNA, one strand shown

For one assay, the target named is T1, ELK1 (Homo sapiens, UniProt P19419 1-428).
T1 sequence: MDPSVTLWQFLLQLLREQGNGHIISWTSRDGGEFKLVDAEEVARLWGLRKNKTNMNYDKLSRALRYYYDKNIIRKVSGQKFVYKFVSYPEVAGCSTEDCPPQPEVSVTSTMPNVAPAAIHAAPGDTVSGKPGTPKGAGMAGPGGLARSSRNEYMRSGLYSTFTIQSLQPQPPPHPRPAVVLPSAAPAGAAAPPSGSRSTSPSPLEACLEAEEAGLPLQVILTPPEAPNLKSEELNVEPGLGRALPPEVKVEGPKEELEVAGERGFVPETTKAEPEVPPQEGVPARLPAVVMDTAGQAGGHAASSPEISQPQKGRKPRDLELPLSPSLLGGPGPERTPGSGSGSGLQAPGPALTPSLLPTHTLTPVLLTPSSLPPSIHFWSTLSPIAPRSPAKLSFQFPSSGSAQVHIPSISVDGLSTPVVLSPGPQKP
Put shortly: (§1)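 Sequencing on an Illumina NextSeq500 followed washing, crosslinking with 0.1% formaldehyde, proximity ligation (BsaI/T4 ligase, 1 h, 37 °C) and PCR amplification of pools that had been incubated for 30 min at room temperature with 200 nmole of a random double-stranded 16-mer DNA library in Tris/NaCl/DTT/glycerol buffer. Each pool held DNA-barcoded human transcription factors, expressed in yeast as GST fusions and captured on glutathione beads, plus a tag-only sample. Binding signal is a hexamer's read frequency for a factor divided by its frequency in the tag-only sample.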

Another assay deals with T2, GABPA (Homo sapiens, UniProt Q06546 1-454).
T2 sequence: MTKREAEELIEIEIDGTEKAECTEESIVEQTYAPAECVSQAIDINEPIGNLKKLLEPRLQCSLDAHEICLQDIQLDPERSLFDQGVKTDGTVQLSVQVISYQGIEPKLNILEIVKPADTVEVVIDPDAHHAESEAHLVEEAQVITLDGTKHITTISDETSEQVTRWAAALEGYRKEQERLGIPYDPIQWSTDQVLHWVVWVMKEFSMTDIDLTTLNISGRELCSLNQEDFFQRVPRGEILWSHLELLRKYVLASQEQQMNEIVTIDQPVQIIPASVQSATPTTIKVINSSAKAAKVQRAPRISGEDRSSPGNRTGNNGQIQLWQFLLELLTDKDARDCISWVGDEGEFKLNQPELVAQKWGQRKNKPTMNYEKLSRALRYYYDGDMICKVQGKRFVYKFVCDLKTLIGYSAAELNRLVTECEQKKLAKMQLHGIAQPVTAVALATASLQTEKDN
Put shortly: as §1

A further assay deals with T3, ERG (Homo sapiens, UniProt P11308 1-479).
T3 sequence: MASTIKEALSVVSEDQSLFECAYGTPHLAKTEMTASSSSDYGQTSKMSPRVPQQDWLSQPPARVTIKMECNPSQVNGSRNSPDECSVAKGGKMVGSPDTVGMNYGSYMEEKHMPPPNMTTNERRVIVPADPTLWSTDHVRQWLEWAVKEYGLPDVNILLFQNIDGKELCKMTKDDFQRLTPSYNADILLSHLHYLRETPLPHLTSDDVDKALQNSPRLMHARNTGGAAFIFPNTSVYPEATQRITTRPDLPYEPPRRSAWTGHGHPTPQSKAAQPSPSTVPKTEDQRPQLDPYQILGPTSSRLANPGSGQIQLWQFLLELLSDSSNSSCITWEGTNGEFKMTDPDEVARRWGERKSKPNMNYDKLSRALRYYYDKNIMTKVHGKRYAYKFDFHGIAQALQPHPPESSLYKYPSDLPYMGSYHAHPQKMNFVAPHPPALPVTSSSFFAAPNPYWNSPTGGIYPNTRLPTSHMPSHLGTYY
Put shortly: as §1

Another assay concerns the target ELF1 (Homo sapiens, UniProt P32519 1-619). Put shortly: as §1
For another assay, the target named is T4, EHF (Homo sapiens, UniProt Q9NZC4 1-300).
T4 sequence: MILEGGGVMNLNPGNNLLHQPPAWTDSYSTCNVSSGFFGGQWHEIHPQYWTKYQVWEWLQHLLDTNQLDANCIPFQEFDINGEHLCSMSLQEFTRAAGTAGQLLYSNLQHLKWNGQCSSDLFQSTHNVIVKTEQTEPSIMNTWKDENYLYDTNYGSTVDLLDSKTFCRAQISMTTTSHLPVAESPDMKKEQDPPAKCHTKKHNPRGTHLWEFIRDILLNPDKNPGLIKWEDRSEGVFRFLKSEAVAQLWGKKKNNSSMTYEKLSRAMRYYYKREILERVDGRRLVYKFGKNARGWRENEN
Put shortly: as §1

The target of the next assay is SPIB (Homo sapiens, UniProt Q01892 1-262). Put shortly: as §1
Chain of SPIB (Q01892 whole entry): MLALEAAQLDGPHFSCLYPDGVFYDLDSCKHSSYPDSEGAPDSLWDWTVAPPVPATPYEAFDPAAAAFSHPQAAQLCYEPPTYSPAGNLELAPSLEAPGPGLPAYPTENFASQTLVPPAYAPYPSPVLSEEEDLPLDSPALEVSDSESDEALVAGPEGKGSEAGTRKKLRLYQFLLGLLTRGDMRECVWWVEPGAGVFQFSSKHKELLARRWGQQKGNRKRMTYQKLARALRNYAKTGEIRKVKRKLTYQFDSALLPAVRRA
For another assay, the target named is T5, ELK3 (Homo sapiens, UniProt P41970 1-407).
T5 sequence: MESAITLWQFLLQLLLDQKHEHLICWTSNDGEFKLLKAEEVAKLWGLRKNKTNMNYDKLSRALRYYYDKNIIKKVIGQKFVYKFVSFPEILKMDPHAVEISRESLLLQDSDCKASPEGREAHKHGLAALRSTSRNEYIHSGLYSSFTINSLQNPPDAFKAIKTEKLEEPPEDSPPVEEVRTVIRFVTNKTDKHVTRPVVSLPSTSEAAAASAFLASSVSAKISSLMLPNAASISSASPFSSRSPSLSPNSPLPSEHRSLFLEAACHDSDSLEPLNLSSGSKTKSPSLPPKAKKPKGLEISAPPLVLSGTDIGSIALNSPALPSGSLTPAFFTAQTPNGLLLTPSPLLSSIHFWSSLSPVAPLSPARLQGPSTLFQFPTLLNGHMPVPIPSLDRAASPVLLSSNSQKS
Put shortly: as §1

A further assay concerns the target T6, SPIC (Homo sapiens, UniProt Q8N5J4 1-248).
T6 sequence: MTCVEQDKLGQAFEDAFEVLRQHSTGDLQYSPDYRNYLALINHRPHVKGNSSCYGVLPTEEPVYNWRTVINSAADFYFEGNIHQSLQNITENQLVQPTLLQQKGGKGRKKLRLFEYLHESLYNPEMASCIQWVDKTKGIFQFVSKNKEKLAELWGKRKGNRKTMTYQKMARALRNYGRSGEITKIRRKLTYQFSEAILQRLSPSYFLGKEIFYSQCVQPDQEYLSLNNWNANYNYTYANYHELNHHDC
Put shortly: as §1

A further assay concerns the target ELF4 (Homo sapiens, UniProt Q99607 1-663). Put shortly: as §1
The next assay has as its target T7, ELK4 (Homo sapiens, UniProt P28324-2 1-405).
T7 sequence: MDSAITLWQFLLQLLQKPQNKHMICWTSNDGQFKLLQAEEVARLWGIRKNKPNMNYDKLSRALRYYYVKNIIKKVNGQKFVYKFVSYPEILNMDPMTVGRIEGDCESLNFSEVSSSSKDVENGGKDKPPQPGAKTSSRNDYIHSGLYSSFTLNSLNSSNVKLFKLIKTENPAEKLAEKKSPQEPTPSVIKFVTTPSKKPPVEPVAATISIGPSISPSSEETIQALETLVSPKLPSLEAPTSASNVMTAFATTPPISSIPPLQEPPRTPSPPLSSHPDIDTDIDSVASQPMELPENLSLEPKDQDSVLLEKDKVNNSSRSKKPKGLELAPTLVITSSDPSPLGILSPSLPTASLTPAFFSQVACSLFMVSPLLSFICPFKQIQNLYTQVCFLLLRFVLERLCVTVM
Put shortly: as §1

In another assay the target is ETV1 (Homo sapiens, UniProt P50549 1-477). Put shortly:
as §1

The target of another assay is T8, ERF (Homo sapiens, UniProt P50548 1-548).
T8 sequence: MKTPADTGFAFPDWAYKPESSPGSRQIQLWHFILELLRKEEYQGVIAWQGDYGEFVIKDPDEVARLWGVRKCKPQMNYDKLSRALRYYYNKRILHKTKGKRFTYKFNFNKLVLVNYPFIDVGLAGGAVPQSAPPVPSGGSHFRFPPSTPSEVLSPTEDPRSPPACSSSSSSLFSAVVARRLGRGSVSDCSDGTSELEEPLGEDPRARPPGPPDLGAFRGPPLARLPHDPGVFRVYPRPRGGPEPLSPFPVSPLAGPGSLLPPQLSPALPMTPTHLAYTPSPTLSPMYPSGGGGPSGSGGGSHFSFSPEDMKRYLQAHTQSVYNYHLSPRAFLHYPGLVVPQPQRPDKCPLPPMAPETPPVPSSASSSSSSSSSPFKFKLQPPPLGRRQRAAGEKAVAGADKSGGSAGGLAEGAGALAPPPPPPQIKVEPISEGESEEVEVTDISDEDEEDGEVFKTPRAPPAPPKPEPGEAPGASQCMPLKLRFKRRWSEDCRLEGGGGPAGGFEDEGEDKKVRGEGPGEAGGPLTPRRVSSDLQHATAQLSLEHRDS
Put shortly: as §1

The target in another assay is T9, ETV3L (Homo sapiens, UniProt Q6ZN32 1-361).
T9 sequence: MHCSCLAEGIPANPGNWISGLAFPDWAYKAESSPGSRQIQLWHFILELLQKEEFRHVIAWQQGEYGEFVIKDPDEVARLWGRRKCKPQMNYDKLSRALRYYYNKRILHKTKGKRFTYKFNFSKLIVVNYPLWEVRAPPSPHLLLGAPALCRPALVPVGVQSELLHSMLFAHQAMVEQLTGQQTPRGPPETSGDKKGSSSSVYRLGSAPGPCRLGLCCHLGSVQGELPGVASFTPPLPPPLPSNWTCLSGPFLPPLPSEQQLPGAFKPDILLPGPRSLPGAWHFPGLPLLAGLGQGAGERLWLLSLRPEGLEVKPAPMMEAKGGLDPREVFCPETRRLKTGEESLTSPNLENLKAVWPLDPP
Put shortly: as §1

Another assay deals with T10, ETS2 (Homo sapiens, UniProt P15036 1-469).
T10 sequence: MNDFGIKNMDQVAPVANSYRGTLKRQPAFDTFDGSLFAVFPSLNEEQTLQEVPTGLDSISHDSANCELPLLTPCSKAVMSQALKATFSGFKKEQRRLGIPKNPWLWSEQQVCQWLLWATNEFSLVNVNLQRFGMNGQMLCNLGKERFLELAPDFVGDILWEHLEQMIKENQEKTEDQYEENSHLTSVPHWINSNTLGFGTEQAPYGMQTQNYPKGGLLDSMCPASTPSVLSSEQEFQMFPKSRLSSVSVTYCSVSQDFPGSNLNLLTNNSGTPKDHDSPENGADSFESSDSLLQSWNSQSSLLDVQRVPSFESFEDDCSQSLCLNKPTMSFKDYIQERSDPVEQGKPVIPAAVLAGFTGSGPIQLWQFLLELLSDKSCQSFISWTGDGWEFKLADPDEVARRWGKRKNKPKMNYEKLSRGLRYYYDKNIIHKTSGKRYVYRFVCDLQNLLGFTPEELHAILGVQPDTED
Put shortly: as §1

The target in a further assay is T11, SPDEF (Homo sapiens, UniProt O95238 1-335).
T11 sequence: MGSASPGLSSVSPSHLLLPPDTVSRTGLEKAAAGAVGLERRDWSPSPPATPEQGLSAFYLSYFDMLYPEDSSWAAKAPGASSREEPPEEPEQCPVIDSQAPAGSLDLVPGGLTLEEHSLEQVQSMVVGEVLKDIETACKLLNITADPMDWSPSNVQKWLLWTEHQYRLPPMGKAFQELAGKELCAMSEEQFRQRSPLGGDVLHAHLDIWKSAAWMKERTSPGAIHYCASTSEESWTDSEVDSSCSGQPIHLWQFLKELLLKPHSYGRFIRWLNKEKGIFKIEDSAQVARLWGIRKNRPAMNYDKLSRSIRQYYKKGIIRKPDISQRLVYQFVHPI
Put shortly: as §1

A further assay concerns the target T12, ETV7 (Homo sapiens, UniProt Q9Y603 1-341).
T12 sequence: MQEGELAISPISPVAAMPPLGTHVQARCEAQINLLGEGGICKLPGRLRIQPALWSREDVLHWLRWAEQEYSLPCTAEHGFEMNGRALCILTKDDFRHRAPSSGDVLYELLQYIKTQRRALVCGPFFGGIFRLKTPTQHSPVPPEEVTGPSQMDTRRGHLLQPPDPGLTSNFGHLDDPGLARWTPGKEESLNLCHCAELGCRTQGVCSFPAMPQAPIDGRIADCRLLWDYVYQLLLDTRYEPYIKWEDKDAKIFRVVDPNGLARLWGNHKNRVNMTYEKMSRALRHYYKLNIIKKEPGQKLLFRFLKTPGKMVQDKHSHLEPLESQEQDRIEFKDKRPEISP
Put shortly:
as §1

The target of another assay is ETV6 (Homo sapiens, UniProt P41212 1-452). Put shortly: as §1
Chain of ETV6 (P41212 whole entry): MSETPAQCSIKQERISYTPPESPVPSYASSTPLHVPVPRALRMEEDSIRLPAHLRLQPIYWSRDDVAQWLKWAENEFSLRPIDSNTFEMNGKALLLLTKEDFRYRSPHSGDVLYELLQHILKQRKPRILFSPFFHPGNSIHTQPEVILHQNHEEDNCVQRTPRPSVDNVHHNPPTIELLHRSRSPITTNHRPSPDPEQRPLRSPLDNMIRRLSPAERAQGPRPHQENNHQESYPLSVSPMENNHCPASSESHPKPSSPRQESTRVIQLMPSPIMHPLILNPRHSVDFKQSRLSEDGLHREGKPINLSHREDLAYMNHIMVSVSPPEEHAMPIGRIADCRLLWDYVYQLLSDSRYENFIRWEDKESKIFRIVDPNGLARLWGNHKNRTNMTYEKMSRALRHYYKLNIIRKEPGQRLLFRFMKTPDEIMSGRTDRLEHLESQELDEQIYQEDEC

Chain of ELF4 (Q99607 whole entry): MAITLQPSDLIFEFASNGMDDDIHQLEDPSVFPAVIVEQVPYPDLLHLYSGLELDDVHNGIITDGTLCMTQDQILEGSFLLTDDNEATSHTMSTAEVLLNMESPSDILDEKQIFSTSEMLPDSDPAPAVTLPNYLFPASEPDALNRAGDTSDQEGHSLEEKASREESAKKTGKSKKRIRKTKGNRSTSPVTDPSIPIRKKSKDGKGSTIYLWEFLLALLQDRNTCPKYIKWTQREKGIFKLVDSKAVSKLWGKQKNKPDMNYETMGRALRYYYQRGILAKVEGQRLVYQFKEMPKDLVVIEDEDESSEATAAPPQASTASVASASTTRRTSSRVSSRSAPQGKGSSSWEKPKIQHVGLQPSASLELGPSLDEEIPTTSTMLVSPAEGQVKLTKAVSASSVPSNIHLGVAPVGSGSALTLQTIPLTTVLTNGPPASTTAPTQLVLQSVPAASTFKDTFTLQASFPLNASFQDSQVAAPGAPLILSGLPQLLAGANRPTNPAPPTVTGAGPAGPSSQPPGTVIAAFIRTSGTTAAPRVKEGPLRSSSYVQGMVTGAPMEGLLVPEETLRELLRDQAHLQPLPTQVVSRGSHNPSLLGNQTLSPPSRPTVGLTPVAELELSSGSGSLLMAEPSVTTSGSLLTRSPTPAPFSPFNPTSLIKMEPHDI
Chain of ETV1 (P50549 whole entry): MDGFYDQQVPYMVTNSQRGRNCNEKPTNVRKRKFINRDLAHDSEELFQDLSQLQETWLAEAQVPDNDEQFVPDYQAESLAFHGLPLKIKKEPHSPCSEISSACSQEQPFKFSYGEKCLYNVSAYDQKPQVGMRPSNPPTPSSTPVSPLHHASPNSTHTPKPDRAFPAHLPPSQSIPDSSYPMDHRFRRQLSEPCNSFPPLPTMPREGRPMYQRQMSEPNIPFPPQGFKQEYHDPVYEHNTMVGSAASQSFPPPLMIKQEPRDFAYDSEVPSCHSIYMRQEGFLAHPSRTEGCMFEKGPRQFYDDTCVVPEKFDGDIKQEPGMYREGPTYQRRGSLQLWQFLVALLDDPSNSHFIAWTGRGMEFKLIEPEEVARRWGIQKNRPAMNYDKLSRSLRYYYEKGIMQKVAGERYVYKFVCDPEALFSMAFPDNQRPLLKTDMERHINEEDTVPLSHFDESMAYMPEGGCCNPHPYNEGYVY
Chain of ELF1 (P32519 whole entry): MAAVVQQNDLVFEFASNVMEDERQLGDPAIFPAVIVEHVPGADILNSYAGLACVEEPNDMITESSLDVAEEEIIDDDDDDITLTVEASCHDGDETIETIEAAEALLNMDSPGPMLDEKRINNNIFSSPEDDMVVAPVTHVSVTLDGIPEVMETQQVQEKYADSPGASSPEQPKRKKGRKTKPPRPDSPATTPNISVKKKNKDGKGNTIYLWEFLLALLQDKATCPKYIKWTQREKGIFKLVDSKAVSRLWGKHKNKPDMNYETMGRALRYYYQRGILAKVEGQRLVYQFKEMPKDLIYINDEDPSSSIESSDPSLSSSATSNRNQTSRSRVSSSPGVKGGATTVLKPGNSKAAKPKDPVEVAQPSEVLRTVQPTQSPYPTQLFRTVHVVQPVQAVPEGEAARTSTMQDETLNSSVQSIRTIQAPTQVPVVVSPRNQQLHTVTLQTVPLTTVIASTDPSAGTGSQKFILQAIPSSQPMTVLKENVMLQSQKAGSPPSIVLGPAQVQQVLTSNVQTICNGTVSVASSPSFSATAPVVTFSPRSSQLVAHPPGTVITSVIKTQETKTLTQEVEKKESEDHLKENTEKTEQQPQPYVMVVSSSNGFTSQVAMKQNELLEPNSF

With CGTCTG, the binding signal with ELK1 is 1.06 fold enrichment (6-mer frequency, TF over GST control); in the assay with GABPA, 1.06 fold enrichment (6-mer frequency, TF over GST control); with ERG it was 1.11 fold enrichment (6-mer frequency, TF over GST control); in the assay with ELF1 it was 1.11 fold enrichment (6-mer frequency, TF over GST control); in the assay with EHF, 1.07 fold enrichment (6-mer frequency, TF over GST control); with SPIB, 1.18 fold enrichment (6-mer frequency, TF over GST control). For the same sequence, the binding signal in the assay with ELK3 is 1.05 fold enrichment (6-mer frequency, TF over GST control); with SPIC, 1.17 fold enrichment (6-mer frequency, TF over GST control); with ELF4 it was 1.05 fold enrichment (6-mer frequency, TF over GST control); with ELK4 it was 1.08 fold enrichment (6-mer frequency, TF over GST control); with ETV1, 1.12 fold enrichment (6-mer frequency, TF over GST control); with ERF it was 1.11 fold enrichment (6-mer frequency, TF over GST control). The binding signal with ETV3L was 1.14 fold enrichment (6-mer frequency, TF over GST control); with ETS2 it was 1.08 fold enrichment (6-mer frequency, TF over GST control); in the assay with SPDEF, 1.05 fold enrichment (6-mer frequency, TF over GST control); with ETV7, 1.02 fold enrichment (6-mer frequency, TF over GST control); with ETV6, 1.01 fold enrichment (6-mer frequency, TF over GST control).

These data come from article PMC7862700, “An all-to-all approach to the identification of sequence-specific readers for epigenetic DNA modifications on cytosine”.
